The supplement of paper PMC6555819

Key:
Experiment in all cases: PBM binding z-score (relative to random genomic background probes); higher = stronger binding; sequences stand for … in GC…GCGATTGACAGCGTAGAATGAAGG
[1] = system: RARb homodimer (NR concentration 270 nM)
Outline: (§1)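 Random background probes are the reference for binding z-scores. These scores derive from regression-normalized fluorescence on custom Agilent 4×180K protein-binding microarrays incubated 1 h with ligand-free nuclear receptor dimers. Binding was detected with antibodies against each partner (one per run).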

[2] = system: RARg:RXRa (NR concentration 270 nM, RXRa partner concentration 90 nM)
Outline: as §1

[3] = system: RARg homodimer (NR concentration 270 nM)
Outline: as §1

[4] = system: RXRa DBDmut IVT, anti-RXR (DBD mutation: RXRa K156A/R161A, NR concentration 90 nM)
Outline: as §1

[5] = system: RXRa homodimer (NR concentration 180 nM)
Outline: as §1

[6] = system: THRa:RXRa (NR concentration 90 nM, RXRa partner concentration 90 nM)
Outline: as §1

[7] = system: THRa homodimer (NR concentration 90 nM)
Outline: as §1

[8] = system: VDR homodimer (NR concentration 270 nM)
Outline: as §1

| Sequence | PBM binding z-score [1] | PBM binding z-score [2] | PBM binding z-score [3] | PBM binding z-score [4] | PBM binding z-score [5] | PBM binding z-score [6] | PBM binding z-score [7] | PBM binding z-score [8] |
| --- | --- | --- | --- | --- | --- | --- | --- | --- |
| CGTCCAAGGTCATAGGAGGTCAGTGACGACAGAT | 5.23 | 6.83 | 7.27 | 4.28 | 7.54 | 5.3 | 3.25 | 4.76 |
| ATATGTAGGTTACATCAGGGTCATTCAGGCTATG | 3.47 | 4.16 | 2.29 | 1.46 | 4.28 | 4.05 | 2.29 | 3.17 |
| AGTCAAAGTTCAGAACGAGGTAACGTAAAGCACG | 2.66 | 4.62 | 4.15 | 3.09 | 2.76 | 3.63 | 0.7 | 1.94 |
| ATCTCGAGGTAAAAGTTCAGTGAATCCCGAGGAT | 2.35 | 2.35 | 1.86 | 0.47 | 2.58 | 1.99 | 0.159 | 0.883 |
| TCTAGCATGCCAGAGGGTCACTCAAGAGGTACGG | 2.71 | 2.48 | 2.22 | 0.0251 | 2.7 | 1.7 | -0.281 | 0.555 |
| TCGAGGAGGTTACCAATGGGGCATTCAGCTTTCT | 1.69 | 2.85 | 1.13 | 0.716 | 1.83 | 1.06 | -0.297 | 0.112 |
| TGAATGAGATTAAAGATCAGGGAACGTGGCGTCG | -0.824 | -0.0861 | 0.247 | -1.09 | 0.253 | -0.316 | -0.698 | -0.27 |
| CCTACCAGGCCAATCTGGGTCACTCAAGGCTTGA | 2.5 | 1.37 | 1.64 | -0.157 | 1.01 | 3.84 | 1.34 | 0.435 |
| TTACCAAGGAGAAAGGTCGTTGATGCACGCCTTG | 1.55 | 1.43 | 0.929 | 0.362 | 2.29 | 1.48 | -0.13 | 1.17 |
| TCTAGTTGGTCAAAGCTCACACACTCGAAATGCG | 0.587 | 0.584 | 0.77 | 1.37 | 0.769 | 0.0893 | 0.269 | 0.0543 |
| TTACCAAGGTGAAAGGTCGTTGATGCACGCCTTG | 2.52 | 4.17 | 2.31 | 0.684 | 5.67 | 3.23 | 0.838 | 1.67 |
| AATACAGGGTCATCGTAGGCCAGAGAACGCACAG | 3.8 | 6.12 | 5.66 | 3.55 | 6.83 | 4.95 | 1.74 | 2.9 |
| GATACAGGGTCACCTAGAGGCCAGAGTATGGAAA | 3.89 | 7.38 | 5.66 | 2.02 | 6.04 | 3.91 | 1.32 | 1.97 |
| ATCTCTAGGTAAAATTCAGTGAAAGATCGATAGA | -0.326 | 0.344 | 0.677 | 0.391 | 0.121 | 0.32 | 0.151 | 0.281 |
| AGAACGAGGGCACGCTGAGTTGATATCAGAGTAG | 1.18 | 2.05 | 2.32 | 2.08 | 1.32 | 1.89 | -0.269 | 1.71 |
| TCTCGGAGGACACGAAGGTCAGGGCTTTCCAGAG | 4.09 | 3.4 | 3.91 | 0.802 | 2.43 | 3.13 | 1.27 | 1.16 |
| GCGACTGGTGCAAAGCAGGTTACCATAAGGTTGG | 0.217 | -0.209 | -0.317 | -0.409 | 0.0236 | 1.93 | -0.397 | -0.448 |
| CCTACTGGGGCATTCAGAGGTCATTGATCATATG | 4.07 | 5.17 | 3.71 | 0.683 | 3.72 | 3.43 | 1.19 | 3.38 |
| TCTTGTAGATCAAGCAGGTTAACAAAGCCTGAGT | 0.14 | 0.253 | 0.0907 | 0.714 | 0.594 | 0.705 | -0.265 | 0.178 |
| AGAATGAGGTTACCAAAGATCAGGGATACGCTTG | 1.07 | 2.08 | 1.72 | 1.22 | 2.54 | 2.8 | 1.06 | 0.23 |
| CATCCAAGGTCAAGGTCAGTGAAAGAGACTCGAA | 5.3 | 6.9 | 7.48 | 3.81 | 6.28 | 4.48 | 3.62 | 3.23 |
| GGAAGGAGGGCAAGTTGATAGCAGAGTTTGATGG | 2.04 | 1.51 | 1.88 | 0.971 | 0.655 | 1.08 | 1.12 | 2 |
| TCATATAGTTAAAGGTGAAAGTCGAACGATATGA | 1.34 | 1.47 | 1.18 | 0.551 | 2.08 | 1.23 | -0.586 | -0.0826 |
| ATATGTAGGTTCTCGGGTCATTCAGTTTGCGCAT | 2.61 | 2.47 | 1.7 | 2.28 | 2.88 | 3.46 | 3.29 | 4.65 |
| TCGAGTAGGTTACCAATGGGGCATTGAGCTTTCT | 0.567 | 1.1 | 0.221 | 0.408 | 0.672 | 0.145 | -0.895 | -0.64 |
| ACTAGTTAGTCAGCTGAGGTCACACACAATTCGG | 4.4 | 3.65 | 3.31 | 1.91 | 4.01 | 4.76 | 5.46 | 3.81 |
